36 compounds from PubChem BioAssay can be followed below.

Values without a mark were called inactive. Activity calls are given as the source filed them.

For the assay, the target named is Homeobox protein Hox-A13 (Mus musculus) (UniProt Q62424). As to the kind of experiment: inhibitors of HoxA13-DNA binding, primary screen, biochemical, fluorescence polarization, labeled oligonucleotide (AID 1185). Conditions: 15 min, higher = more signal, called active from +8 up or from −8 down. A general note: Polarisation of emitted light reports the rotation of a fluorescent probe.
Sequence of Homeobox protein Hox-A13 (Mus musculus) (Q62424 whole entry, looked up): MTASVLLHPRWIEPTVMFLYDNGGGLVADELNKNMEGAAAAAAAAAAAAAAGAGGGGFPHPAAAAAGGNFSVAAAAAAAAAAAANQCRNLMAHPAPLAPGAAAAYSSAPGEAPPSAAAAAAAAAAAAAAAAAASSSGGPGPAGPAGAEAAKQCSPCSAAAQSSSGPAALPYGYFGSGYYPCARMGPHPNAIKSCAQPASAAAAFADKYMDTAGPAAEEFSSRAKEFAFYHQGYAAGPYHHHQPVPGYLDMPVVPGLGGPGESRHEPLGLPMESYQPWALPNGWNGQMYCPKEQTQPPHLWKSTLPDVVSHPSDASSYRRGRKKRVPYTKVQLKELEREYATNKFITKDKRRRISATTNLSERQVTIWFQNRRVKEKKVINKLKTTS
As for `C[C@@H](c1ccccc1)N1C(=O)[C@H]2[C@H]3[C@H](O)[C@H](O)CC(=NO[C@@H]4O[C@H](CO)[C@@H](O)[C@H](O)[C@H]4O)[C@@H]3CC[C@H]2C1=O`, the z-score was 0.174.

As to `Cn1c(=O)n2n(c1=O)[C@H]1[C@H](O)[C@@H]3O[C@@H]3C(=NOCc3ccccc3)[C@H]1CC2`, the z-score was -2.35.

For `COC(=O)CC=C[C@@H](C)[C@@H](C=NO[C@@H]1O[C@H](COC(C)=O)[C@@H](OC(C)=O)[C@H](OC(C)=O)[C@H]1OC(C)=O)OC`, the z-score was -2.16.

Consider `CCN1C(=O)[C@H]2[C@H]3[C@H](O)[C@H](O)CC(=NOC[C@H]4O[C@H](c5ccccc5)C=C[C@@H]4Oc4ccc(OC)cc4)[C@@H]3CC[C@H]2C1=O`, for which the z-score was -10.8 (active).

On to `COC(=O)CC=C[C@@H](C)[C@@H](C=NOCC[C@@H]1C=C[C@H](OC(C)=O)[C@@H](COC(C)=O)O1)NS(=O)(=O)c1ccc(C)cc1`, for which the z-score is -5.32.

Turning to `CC(C)CON=C1C[C@@H](O)[C@@H](O)[C@@H]2[C@@H]3C(=O)N(C4CCCCC4)C(=O)[C@@H]3CC[C@H]12`, the z-score was 0.866.

Turning to `CCOC(=O)[C@H](Cc1ccccc1)NC(=O)CCC1CC(OC(=O)NCCc2ccc(F)cc2)CC2(CCCC(COC(=O)NCCc3ccccc3OC)O2)O1` (stereo partly specified), the z-score was -2.27.

On to `CC(C)CON=C1C[C@@H](O)[C@@H](O)[C@@H]2[C@@H]3C(=O)N(c4cccc(Oc5ccccc5)c4)C(=O)[C@@H]3CC[C@@H]12`, for which the z-score is -0.0907.

On to `CC(C)CON=C1C[C@@H](O)[C@@H](O)[C@@H]2[C@@H]3C(=O)N(C(C)(C)C)C(=O)[C@@H]3CC[C@H]12`, for which the z-score was -0.219.

In the case of `COc1ccc(O[C@@H]2[C@H](O)CO[C@H]2C=Cc2ccccc2)cc1`, the z-score was -1.16.

As to `O=C(NN=C1C[C@@H](O)[C@@H](O)[C@@H]2[C@@H]3C(=O)N(Cc4ccccc4)C(=O)[C@@H]3CC[C@@H]12)OCc1ccccc1`, the z-score is 0.236.

Turning to `CCC(=O)[C@@]1(O)C(=O)N2C(=C3C(=O)OCC[C@@H]31)N(Cc1ccccc1)C(C)=C(C(=O)OC)[C@H]2c1ccccc1`, the z-score is -0.219.

Turning to `CO[C@H]1COC(=O)CCC[C@@H](C)[C@H](OC)COC(=O)[C@@H]2CCCN2C(=O)CC=C[C@@H]1C`, the z-score is -0.0208.

Take `CCCNC(=O)OC[C@H]1O[C@H](CCON=C(C)CCN2CCCc3nc(C)c(C)cc32)C=C[C@@H]1Oc1ccc(OC)cc1`: the z-score was -5.56.

For `COc1ccc(COC(=O)NN=C2C[C@@H](O)[C@@H](O)[C@@H]3[C@@H]4C(=O)N(C5CCCCC5)C(=O)[C@@H]4CC[C@H]23)cc1`, the z-score is -5.48.

As for `CC(C)CON=C1C[C@@H](O)[C@@H](O)[C@@H]2[C@@H]3C(=O)N(Cc4ccc5c(c4)OCO5)C(=O)[C@@H]3CC[C@H]12`, the z-score was -3.41.

As for `CON=CC[C@@H]1C=C[C@H](OC(C)=O)[C@@H](COC(C)=O)O1`, the z-score is 0.463.

Regarding `CO[C@H]1COC(=O)CC=C[C@H](C)[C@@H](OC)COC(=O)[C@@H](C)NC(=O)CC=C[C@@H]1C`, the z-score was -1.25.

On to `CC(=O)OC[C@H]1O[C@H](CC=NO[C@H](C)c2cn([C@H](CO)Cc3ccccc3)nn2)C=C[C@@H]1OC(C)=O`, for which the z-score was -1.83.

Regarding `CC(C)=CCCC(C)=CCON=C1C[C@@H](O)[C@@H](O)[C@@H]2[C@@H]3C(=O)N(c4ccc(F)cc4F)C(=O)[C@@H]3CC[C@@H]12`, the z-score was -4.62.

For the compound `COC(=O)CC=C[C@H](C)[C@@H](OCc1cccc(Br)c1)[C@@H](C)[C@H](OC)C1CCCCC1`, the z-score was 0.0373.

Turning to `COC(=O)[C@H](C)NC(=O)CCC1CC(OC(=O)NCc2cccc3ccccc23)CC2(CCCC(COC(=O)NCC(c3ccccc3)c3ccccc3)O2)O1` (stereo partly specified), the z-score was -4.01.

As for `C#CCCCON=C1C[C@@H](O)[C@@H](O)[C@@H]2[C@@H]3C(=O)N(Cc4ccccc4)C(=O)[C@@H]3CC[C@@H]12`, the z-score is -0.417.

Regarding `COC(=O)[C@H](C)NC(=O)CCC1CC(OC(=O)NCCc2ccc(F)cc2)CC2(CCCC(COC(=O)NCc3cccc(C(F)(F)F)c3)O2)O1` (stereo partly specified), the z-score is -6.12.

Turning to `CCc1cc2c(nc1CC)CCN(CCC(C)=NO[C@H](C)c1cn([C@H](CO)Cc3ccccc3)nn1)C2`, the z-score was -5.78.

As to `Cc1cc2c(nc1C)CCCN2CC(O)CN1CCCc2nc(C)c(C)cc21`, the z-score was -3.33.

Take `CO[C@@H]1COC(=O)[C@H](CCSC)NC(=O)CC=C[C@@H](C)COC(=O)CCC[C@H]1C`: the z-score was -2.31.

In the case of `O=C1[C@H]2[C@H]3[C@H](O)[C@H](O)CC(=NOCc4ccccc4)[C@@H]3CC[C@H]2C(=O)N1Cc1ccc2c(c1)OCO2`, the z-score is -3.53.

On to `CCOC(=O)[C@H](CC(C)C)NC(=O)CCC1CC(OC(=O)NCCc2ccc(F)cc2)CC2(CCCC(COC(=O)NCCOc3ccccc3)O2)O1` (stereo partly specified), for which the z-score was -6.97.

On to `COC(=O)CC=C[C@@H](C)[C@@H](C=NO[C@@H](C)c1cn([C@H](CO)Cc2ccccc2)nn1)NS(=O)(=O)c1ccc(C)cc1`, for which the z-score was -4.93.

Consider `O=C(NN=C1C[C@@H](O)[C@@H](O)[C@@H]2[C@@H]3C(=O)N(C[C@@H]4CCCO4)C(=O)[C@@H]3CC[C@@H]12)OCc1ccccc1`, for which the z-score was 0.756.

As to `C#CCCCON=C1C[C@@H](O)[C@@H](O)[C@@H]2[C@@H]3C(=O)N(c4cccc(Oc5ccccc5)c4)C(=O)[C@@H]3CC[C@H]12`, the z-score is 0.303.

For the compound `COc1ccc(O[C@H]2C=C[C@@H](c3ccccc3)O[C@@H]2COC(=O)CCC(C)=NO[C@@H]2O[C@H](COC(C)=O)[C@@H](OC(C)=O)[C@H](OC(C)=O)[C@H]2OC(C)=O)cc1`, the z-score is -4.34.

With `COc1cc(O)c(C(=O)C=Cc2ccc3c(c2)OCO3)c(OC)c1`, the z-score is -0.978.

For the compound `C#CCCCON=C1C[C@@H](O)[C@@H](O)[C@@H]2[C@@H]3C(=O)N(C(C)(C)C)C(=O)[C@@H]3CC[C@H]12`, the z-score was 0.436.

As to `CCOC(=O)[C@H](CC(C)C)NC(=O)CCC1CC(OC(=O)NCCc2ccc(F)cc2)CC2(CCCC(COC(=O)NCCC(C)C)O2)O1` (stereo partly specified), the z-score was -2.83.
